Data: PubChem BioAssay (Tox21)
Inconclusive results are not listed. A call without a number means that no potency is given here. Active and inactive are the calls of the source. Calls follow the shape of the full dose curve.

Assay: p53 small molecule agonists, cell-based qHTS assay with rat liver microsomes (AID 1963578)
Settings: HCT-116 p53RE-bla, beta-lactamase ratio, 16 h; series mostly up to 66 µM
Description: U.S. Tox21 Program National Center for Advancing Translational Sciences [NCATS] Division of Preclinical Innovation [DPI] U.S. Environmental Protection Agency [EPA] National Institutes of Environmental Health Sciences [NIEHS] National Toxicology Program [NTP] U.S. Food and Drug Administration [FDA] Tox21 Assay Overview: p53, a tumor suppressor protein, is activated following cellular insult, including DNA damage and other cellular stresses. The activation of p53 regulates cell fate by inducing DNA repair, cell cycle arrest, apoptosis, or cellular senescence. The activation of p53, therefore, is a good indicator of DNA damage and other cellular stresses. […] The activation of the reporter gene under culture conditions can be detected by fluorescence intensity. This cell line was used to screen the Tox21 10K compound library in the condition of presence of rat liver microsomes and to identify agonists that activate the p53 signaling pathway after in vitro metabolic activation (Ooka et al., Archive of Toxicology 96:1975-1987, 2022).
Tox21 Assay Protocol Summary: The p53RE-bla cells were dispensed at 4,000cells/3ul/well in 1536-well black-clear bottom plates. After the assay plates were incubated at 37 C, 5% CO2 incubator for 5 hours, 23 nL of compounds dissolved in DMSO, positive controls or DMSO only was transferred to the assay plate. Following compound addition, 3 uL of rat liver microsomes (Molecular Toxicology, Boone, NC) at final concentration of 0.5 mg/mL and 1uL of Beta-Nicotinamide adenine dinucleotide 2-phosphate (NADPH) at final concentration of 0.5 mg/mL were transferred to the assay plate. The plates were incubated at 37 C for 16 hours. 1 uL of LiveBLAzer detection mixture was added to each well and the plates were incubated at room temperature in the dark for 2 h.
In the case of `C=CC(=O)OCCCCCC`, the Potency is reported as “inactive”. In the case of `OCC1CCC(CO)CC1` (stereo not given), the Potency is reported as “inactive”. With `CCC(=O)OC/C=C(\C)CCC=C(C)C` the Potency was “inactive”. In the case of `O=S(=O)(O)c1ccc2cc(O)c(S(=O)(=O)O)cc2c1`, the Potency is reported as “inactive”. In the case of `C[C@@H](O)[C@H]1C(=O)N2C(C(=O)O)=C(SCCN=CN)C[C@H]12`, the Potency is reported as “inactive”. In the case of `CC(C)c1ccc2c(C(C)C)cc(C(C)C)c(S(=O)(=O)O)c2c1`, the Potency is reported as “inactive”. In the case of `CCC(C)NC(N)=O` (stereo not given), the Potency is reported as “inactive”. With `O=C1c2c(O)ccc(Nc3ccc(CCO)cc3)c2C(=O)c2c([N+](=O)[O-])ccc(O)c21` the Potency was “inactive”. For `Cc1cc(C)c(N)c(Cl)c1`, the Potency was “inactive”. In the case of `O=C1CC(c2ccc(Cl)cc2)CC(=O)N1`, the Potency is reported as “inactive”. In the case of `Oc1cccc2ccccc12`, the Potency is reported as “inactive”. With `CCCc1ccc(O)cc1` the Potency was “inactive”. In the case of `Cc1ccc(C(=O)O)cc1`, the Potency is reported as “inactive”. With `Oc1ccc(Sc2ccc(O)cc2)cc1` the Potency was “inactive”. With `CC(C)(C)c1ccc(O)c(C(C)(C)C)c1` the Potency was “inactive”. In the case of `COC(=O)C1=C(C)NC(C)=C(C(=O)OCC(C)C)C1c1ccccc1[N+](=O)[O-]` (stereo not given), the Potency is reported as “inactive”. In the case of `CC(C)C(=O)OCCOc1ccccc1`, the Potency is reported as “inactive”. For `CCC(=O)CC`, the Potency was “inactive”. In the case of `O=S(=O)(O)c1cccc(S(=O)(=O)O)c1`, the Potency is reported as “inactive”. With `Cc1ccccc1S(N)(=O)=O` the Potency was “inactive”. With `CC/C(=C(/CC)c1ccc(O)cc1)c1ccc(O)cc1` the Potency was “inactive”. With `Cc1ccc(S(=O)(=O)O)c(C)c1` the Potency was “inactive”. For `COC(=O)Cc1cccc2ccccc12`, the Potency was “inactive”. In the case of `C[N+](C)(C)CC(O)CCl` (stereo not given), the Potency is reported as “inactive”. For `CC(C)(O)C#CC(C)(C)O`, the Potency was “inactive”. With `CC1=CC(=O)c2ccccc2C1=O` the Potency was “inactive”. For `N#CCc1cccc(C(F)(F)F)c1`, the Potency was “inactive”. In the case of `C#CC(O)CCC` (stereo not given), the Potency is reported as “inactive”. In the case of `CCC(C(=O)OCCOCCN(CC)CC)c1ccccc1` (stereo not given), the Potency is reported as “inactive”. In the case of `C1=CCC2CC=CC2C1` (stereo not given), the Potency is reported as “inactive”. With `Cc1ccc(C(C)(C)C)cc1` the Potency was “inactive”. With `Nc1ccccc1N` the Potency was “inactive”. For `CCCCN=C(N)N=C(N)N`, the Potency was “inactive”. For `Cc1ccc(N)cc1[N+](=O)[O-]`, the Potency was “inactive”. In the case of `Cc1cc(C)c(C(=O)O)c(C)c1`, the Potency is reported as “inactive”. In the case of `COc1nc(N)nc2nc[nH]c12`, the Potency is reported as “inactive”. In the case of `CCc1cnc(C(=O)O)c(C(=O)O)c1`, the Potency is reported as “inactive”. For `CC/C=C/CCO`, the Potency was “inactive”. For `CCCCCCCCOC(=O)CCCCCCCCC(=O)OCCCCCCCC`, the Potency was “inactive”. With `CN(C(=O)c1c(O)c2ccccc2n(C)c1=O)c1ccccc1` the Potency was “inactive”.
